Screening results as filed in PubChem BioAssay.
Mtb MenB inh – blocks the Mycobacterium tuberculosis MenB enzyme; inhibition, % (test concentration not listed); MenB enzyme assay, absorbance read-out; AID 540299; P9WNP5; hit rate 0.43% among 100,000; in the data active = inhibition above about 21%, passing the limit was not always enough
MbtI inh – inhibitors of Mycobacterium tuberculosis siderophore enzyme MbtI; P9WFX0; purified MbtI enzyme, fluorescence intensity read-out; inhibition, % (no concentration beside the values); hit rate 0.89% among 100,000; AID 493033; in the data active = inhibition mostly above about 56%, no sharp cut-off; inactive = mostly below about 77%
Target sequence (P9WFX0 whole entry, looked up): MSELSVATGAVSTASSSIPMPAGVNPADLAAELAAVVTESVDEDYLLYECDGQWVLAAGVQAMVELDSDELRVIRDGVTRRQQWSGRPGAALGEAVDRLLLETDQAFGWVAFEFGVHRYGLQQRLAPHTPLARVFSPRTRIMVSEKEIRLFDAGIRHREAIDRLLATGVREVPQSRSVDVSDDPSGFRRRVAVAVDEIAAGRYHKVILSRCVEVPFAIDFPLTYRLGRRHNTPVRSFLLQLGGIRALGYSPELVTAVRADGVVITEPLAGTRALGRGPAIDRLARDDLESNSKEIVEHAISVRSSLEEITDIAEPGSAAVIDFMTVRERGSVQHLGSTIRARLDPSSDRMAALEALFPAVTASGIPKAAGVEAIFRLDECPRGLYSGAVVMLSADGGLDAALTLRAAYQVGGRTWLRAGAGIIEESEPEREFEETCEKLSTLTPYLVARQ
AID504770 – growth inhibitors of E. coli YBA685 in a screen for V. cholerae RctB (chromosome II replication) inhibitors | E. coli YBA685 rctB-dependent plasmid, OD600 growth, 3 h; stronger effect = lower value | z-score (test concentration not listed) | hit rate 0.27% among 130,000; in the data active = z-score below about -2, passing the limit was not always enough
PV pol inh – poliovirus RNA polymerase inhibition; P03300; poliovirus polymerase elongation, fluorescence polarization; stronger effect = lower value; % elongation, % (compound at 16.7 µg/mL); hit rate 0.66% among 150,000; AID 588519; in the data active = % elongation below about 90%
* = called active by the depositor. In the library only some 1.5% were active in any assay of this set; here they are far more common.

C1=CSC(=C2SC=CS2)S1 was read as Mtb MenB inh active, MbtI inh 45, AID504770 -3.6* and PV pol inh 59*.
O=C(Oc1ccccc1Cl)C1CCCCC1 was read as Mtb MenB inh 3, MbtI inh -4, AID504770 -0.2 and PV pol inh 99.
For O=C(CC(NC(c1ccccc1)c1ccccc1)C(=O)O)c1ccc(Cl)cc1 (stereo not given) the results were Mtb MenB inh 72*, AID504770 -1.1 and PV pol inh 98.
Screening Cc1ccc(S(=O)(=O)/N=C2/C=C(Sc3ncn[nH]3)C(=O)c3ccccc32)cc1 returned MbtI inh 88* and AID504770 -0.5.
`O=C(OCC1CCNCC1)c1ccc2c(c1)OCO2` gave Mtb MenB inh 3, MbtI inh 36, AID504770 -0.15 and PV pol inh 103.
Fc1ccc2nc(NCc3ccccc3)sc2c1 was read as Mtb MenB inh -2, MbtI inh 61, AID504770 -0.6 and PV pol inh 84*.
`Cc1ccc2[nH]cc(CCNS(C)(=O)=O)c2c1` gave Mtb MenB inh 26*, MbtI inh 14, AID504770 0.8 and PV pol inh 102.
O=C(O)C1CSC(c2ccncc2)=N1 (stereo not given) was read as Mtb MenB inh 90*, MbtI inh 17, AID504770 0.85 and PV pol inh 101.
For COc1ccc(C2=C/C(=C(/C#N)C(=O)NCc3ccco3)c3cc(C)ccc3O2)cc1 the results were Mtb MenB inh -162, MbtI inh 34, AID504770 2.5 and PV pol inh 44.
CCOc1cc(C(=S)N2CCOCC2)ccc1OC was read as Mtb MenB inh -21, AID504770 -1.2 and PV pol inh 65*.
`CC(C)Cn1c(NC(=O)NC(C)(C)C)c2ccccc2nc1=O` gave Mtb MenB inh -13, MbtI inh 140, AID504770 -0.25 and PV pol inh 103.
NC(=S)CC(=O)Nc1ccccc1 was read as Mtb MenB inh -36, MbtI inh 93*, AID504770 -0.05 and PV pol inh 101.
For O=C(CSc1ncnc2[nH]ncc12)CSc1ncnc2[nH]ncc12 the results were Mtb MenB inh active, MbtI inh 10, AID504770 -1.1 and PV pol inh 100.
O=C(CC1OC(=O)c2ccccc21)c1ccccn1 (stereo not given) was read as AID504770 0.1.
`N#Cc1c(N)[n+]([O-])c2ccccc2[n+]1[O-]` gave Mtb MenB inh -94, MbtI inh 19, AID504770 -4.4* and PV pol inh 78.
NC(=O)CN(C1CCCCC1)S(=O)(=O)c1ccc(Br)cc1 was read as Mtb MenB inh 41*, MbtI inh inactive, AID504770 -0.2 and PV pol inh 99.
CCOC(=O)c1c(COC(C)=O)n(C)c2cc(Br)c(OC)cc12 was read as Mtb MenB inh -28, AID504770 2 and PV pol inh 103.
For Cc1ccccc1-c1noc(COC(=O)c2ccc(C#N)cc2)n1 the results were Mtb MenB inh 7, MbtI inh -11, AID504770 0.5 and PV pol inh 99.
For O=C(c1ccc(-n2cccn2)cc1)N1CCCCC1c1nc2ccccc2s1 (stereo not given) the results were Mtb MenB inh -7, MbtI inh 8, AID504770 -0.65 and PV pol inh 100.
Screening Cc1ccc(NC(=O)Cn2cc(C#N)c3ccccc32)cc1 returned Mtb MenB inh 56*, MbtI inh 3, AID504770 1.8 and PV pol inh 102.
`Cc1ccc(C(=O)Nc2nccs2)c(C)c1` gave Mtb MenB inh -11, MbtI inh -4, AID504770 -3.1 and PV pol inh 100.
Screening CCn1c(-c2nonc2NC(C)=O)n[nH]c1=S returned Mtb MenB inh -6, MbtI inh 65*, AID504770 0.7 and PV pol inh 102.
CCc1ccc(C=C2C(=O)N(C)C(=S)N(C)C2=O)cc1 was read as Mtb MenB inh -73, MbtI inh 99*, AID504770 0.2 and PV pol inh 98.
`O=C(O)C1C2C=CC(C2)C1C(=O)NCc1cccs1` (stereo not given) gave Mtb MenB inh 23*, MbtI inh -17, AID504770 -0.35 and PV pol inh 99.
Screening CN(C)CCC(=O)c1ccccc1 returned MbtI inh 22, AID504770 0.5 and PV pol inh 103.
C=CCn1c(=NC(=O)c2ccc(F)cc2)sc2cc(C(=O)OC)ccc21 was read as AID504770 0.05.
O=C1c2cccc3cccc(c23)C(=O)N1c1ccc2c(c1)OCO2 was read as AID504770 1.7.
`O=C1c2ccccc2C(=O)N1CCCc1nn2c(-c3cccnc3)nnc2s1` gave Mtb MenB inh -17, MbtI inh 64*, AID504770 -0.65 and PV pol inh 105.
CC(C)(C)c1ccc(-c2cc3ncc(-c4ccccc4)c(N)n3n2)cc1 was read as Mtb MenB inh -11, MbtI inh 19, AID504770 -2.3* and PV pol inh 97.
`O=C(SCc1ccco1)c1csc(C2COc3ccccc3O2)n1` (stereo not given) gave AID504770 0.65.
For COC(=O)Cc1c(C)c2cc(Cl)c(O)cc2oc1=O the results were Mtb MenB inh -70, MbtI inh 116, AID504770 0.65 and PV pol inh 102.
`Cc1cc(C)c(/C=N/NC(N)=O)c(C)c1/C=N/NC(N)=O` gave Mtb MenB inh 2, MbtI inh -14, AID504770 -3.2* and PV pol inh 102.
For Cn1c(SCC(=O)O)nc2ccccc21 the results were Mtb MenB inh 37*, MbtI inh 6, AID504770 1.9 and PV pol inh 102.
c1csc(-c2cn3ccsc3n2)c1 was read as AID504770 -0.65.
Screening CC(C)(C)N1CSC(=S)N(Cc2ccco2)C1 returned Mtb MenB inh -49, MbtI inh 74, AID504770 -7.9* and PV pol inh 101.
`Cc1cc(=O)oc2cc(OCC(=O)Oc3ccc4c(c3)OCO4)ccc12` gave Mtb MenB inh 0, MbtI inh 73, AID504770 -0.15 and PV pol inh 83*.
Screening CCN1CCC2(CC1)N=C(c1ccccc1)C(=S)N2 returned Mtb MenB inh -23, MbtI inh 77*, AID504770 -1 and PV pol inh 104.
Screening CCOc1ccc2c(c1)SC1=NS(=O)(=O)CCN12 returned AID504770 -0.5.
COc1ccccc1CN(C)CCN was read as Mtb MenB inh 75*, MbtI inh 2, AID504770 -0.6 and PV pol inh 101.
CC(=O)Nc1nc(NC(C)=O)n(-c2ccccc2)n1 was read as Mtb MenB inh 4, MbtI inh 17, AID504770 2.4 and PV pol inh 103.
For CCn1cc(C(=O)O)c(=O)c2cc(F)c(N3CCNCC3)cc21 the results were Mtb MenB inh -9, MbtI inh 163, AID504770 -4.7* and PV pol inh 100.
`CCCc1nc2ccccc2n1CCC` gave AID504770 -0.45.
